# AmpC no deterg: qHTS Inhibitors of AmpC Beta-Lactamase (assay without detergent); AmpC nitrocefin hydrolysis, absorbance 480 nm, 0.0001% Triton; Potency, µM (titrated, usually from 57.1 µM), without a hit: at the highest dose activity change, negative = inhibition, usual class: inhibitors; 330,000 tested, 0.52% active; AID 485341, 2010;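 note: plate controls were no compound for no effect and no enzyme for full effect; nearly all actives have a fitted effect of over 20% in size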
# Target sequence (P00811 whole entry, looked up): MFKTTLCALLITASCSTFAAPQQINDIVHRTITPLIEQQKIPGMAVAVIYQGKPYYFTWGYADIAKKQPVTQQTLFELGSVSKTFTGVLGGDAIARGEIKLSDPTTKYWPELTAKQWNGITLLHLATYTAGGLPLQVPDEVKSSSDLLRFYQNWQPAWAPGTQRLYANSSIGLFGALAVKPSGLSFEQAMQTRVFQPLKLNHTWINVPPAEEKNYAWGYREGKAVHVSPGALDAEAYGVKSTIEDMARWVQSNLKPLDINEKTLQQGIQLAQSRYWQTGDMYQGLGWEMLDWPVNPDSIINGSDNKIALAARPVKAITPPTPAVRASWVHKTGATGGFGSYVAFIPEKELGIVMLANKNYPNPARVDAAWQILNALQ
#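 AmpC (5.3 nM in the dispensed reagent) in 20 mM phosphate pH 7.0 with 0.01% (detergent screen) or 0.0001% Triton X-100 was preincubated with compounds for 15 min at room temperature. Nitrocefin was then added from an 800 uM solution, and hydrolysis was followed at 480 nm.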
# SARS PLP yeast: qHTS of Yeast-based Assay for SARS-CoV PLP; S. cerevisiae expressing SARS-CoV PLpro, growth rescue; AID 485353, 2010; Potency, µM (top dose mostly 32.9 µM), inactives show at the highest dose activity, positive = growth rescue, usual class: activators; 330,000 tested, 0.19% active; calls by dose curve; note: 0% is about no effect; nearly all actives have a fitted effect of over 55% in size
# Sm TGR inh: qHTS Assay for the Inhibitors of Schistosoma Mansoni Peroxiredoxins. Schistosoma mansoni thioredoxin glutathione reductase (TGR), Q962Y6. purified TGR, DTNB reduction, TNB absorbance 405 nm. Potency, µM (titrated, usually from 114 µM), for the others: at the highest dose activity change, negative = inhibition, usual class: inhibitors. 360,000 tested, 3% active; note: % is set by controls: 0 for no effect and ±100 for the full control effect; nearly all actives have a fitted effect of over 60% in size
#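 First, TGR (20 nM dispensed) and NADPH were mixed with compound. Second, a 15 min room-temperature incubation followed. Third, further NADPH and then DTNB were added to start the reaction. Finally, TNB absorbance was monitored kinetically.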
# Pf growth 96h: Primary qHTS for delayed death inhibitors of the malarial parasite plastid, 96 hour incubation. AID 504834, 2011. Potency, µM (highest dose often 28.7 µM), for the others: at the top dose activity change, negative = inhibition, most hits filed as inhibitors. 320,000 tested, 6.9% active. P. falciparum luciferase reporter growth, 96 h; note: % is set by controls: 0 for no effect and ±100 for the full control effect
#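 Readout is luminescence from an integrated firefly luciferase in P. falciparum. Red cells, 2% hematocrit and 0.05% parasitemia final, were cultured with compound through two parasite generations (96 hours) at 37 C, 5% CO2.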
# AmpC inh detg: qHTS Inhibitors of AmpC Beta-Lactamase (assay with detergent); AmpC hydrolysis of nitrocefin, absorbance 480 nm, 0.01% Triton; Potency, µM (titrated, usually from 114 µM), without a hit: at the highest dose activity change, negative = inhibition, most hits filed as inhibitors; 370,000 tested, 0.041% active;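 note: 0% = no-compound wells and -100% = no-enzyme wells; nearly all actives have a fitted effect of over 25% in size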
#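 20 mM phosphate pH 7.0 + 0.01% (detergent screen) or 0.0001% Triton X-100; 5.3 nM AmpC reagent; cpd preinc 15 min RT; nitrocefin (800 uM stock) to start; A480 q20 s × 4 min; Activity was normalised to no-enzyme and no-compound control wells.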
# Pf growth 48h: Primary qHTS for delayed death inhibitors of the malarial parasite plastid, 48 hour incubation; AID 504832, 2011; P. falciparum luciferase growth in erythrocytes, 48 h; 310,000 tested, 5.9% active; Potency, µM (series often up to 28.7 µM), inactives show at the highest dose activity change, negative = inhibition, most hits filed as inhibitors; note: % is set by controls: 0 for no effect and ±100 for the full control effect
#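 First compound was added to culture medium, then infected red cells at 0.1% parasitemia and 2% hematocrit (final). After incubation at 37 C under 5% CO2, luciferase detection reagent was dispensed and light output recorded.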
# * = called active by the depositor; ? = inconclusive; nt = not tested or not shown; [ ] = dose if it differs, or a comment. Rows were chosen to be rich in hits. Some 12% of all compounds tested hit in one or more screens of this group. Unless noted, calls come from the whole dose curve; as a rule, active = well fitted curve in the direction sought with a large enough effect; inconclusive = small, poorly fitted or top-dose-only effect, or another doubt; inactive = no such curve, though single readings can be large; an effect the other way counts as inactive or inconclusive. Potency is the fitted concentration of half-maximal effect.
SMILES,AmpC no deterg,SARS PLP yeast,Sm TGR inh,Pf growth 96h,AmpC inh detg,Pf growth 48h
COC(=O)c1cc2sccc2n1CC(=O)Nc1cccc(SC)c1,nt,nt,0.0%,3.29µM*,2.6%,-13.6%
CCCCCc1nnc(NC(=O)CN2C(=O)C3CCCCC3C2=O)s1 (stereo not drawn),47.5%,-7.0%,-0.8%,0.2%,3.2%,16.8%
Cc1cc(C(=O)Oc2cccnc2)ccc1[N+](=O)[O-],-16.1%,1.0%,-35.4%,3.7µM*,?,5.2%
CCCOc1ccc(CCc2n[nH]c(=S)n2-c2ccccc2)cc1,-29.3%,5.3%,nt,5.4%,1.3%,-0.6%
CCOc1ccc(S(=O)(=O)N2CCCCC2)cc1NC(=O)CN1C(=O)NC(CC)(c2ccccc2)C1=O (stereo not drawn),282.5%,3.9%,-7.3%,11.7µM*,1.6%,4.65µM*
CCc1nnc(NC(=O)CCS(=O)(=O)c2ccccc2)s1,-4.2%,-0.5%,22.4µM*,1.7%,-13.3%,7.0%
Cn1nc(C(=O)Nc2cc(Cl)ccc2N2CCCC2)c2ccccc2c1=O,4.0%,-0.2%,9.1%,13.1µM*,-1.9%,11.7µM*
Cc1ccc(C(=O)N2CC(C)OC(C)C2)cc1S(=O)(=O)N1CCCCC1 (stereo not drawn),0.4%,-5.1%,-12.4%,-10.6%,-2.8%,?
O=C(Nc1ccc(N2CCN(C(=O)c3cccs3)CC2)c(Cl)c1)c1ccco1,-8.3%,-2.6%,1.3%,?,-10.7%,nt
CN(C)S(=O)(=O)c1ccc2c(c1)C(=NNC(N)=O)c1cc(S(=O)(=O)N(C)C)ccc1-2,-8.2%,-2.6%,8.0%,33.9%,0.3%,3.5%
CCN1C(=O)CC(c2ccco2)Sc2ccccc21 (stereo not drawn),-3.7%,1.4%,25.1µM*,nt,-0.1%,-5.0%
Cc1cccc(C(=O)O[C@@H]2[C@H](Cc3ccccc3)NS(=O)(=O)[C@H]3C[C@@H]4C=C[C@]23O4)c1,-52.4%,5.5%,-9.3%,9.28µM*,-7.5%,?
O=C(CCCN1C(=O)/C(=C/c2ccccc2Cl)SC1=S)NCCCN1CCOCC1,168.3%,0.9%,2.7%,?,-8.8%,11.7µM*
COc1ccc(NC(=O)NCCN2C(=O)C3C4C=CC(C4)C3C2=O)cc1 (stereo not drawn),-8.6%,-0.9%,4.4%,11.7µM*,?,93.9%
CCS(=O)(=O)N1CC(=O)N(c2ccc(Cl)cc2)C(C)(C(=O)NC2CCCCC2)C1 (stereo not drawn),nt,nt,3.9%,nt,12.7%,nt
O=C(CSc1nnc(-c2cccnc2)n1Cc1ccco1)c1ccc(Br)cc1,43.0%,-1.8%,?,11.9%,?,?
CC(C)CCNC(=O)CN(C(=O)CCC(=O)Nc1ccccn1)c1ccc(F)c(Cl)c1,-6.2%,3.6%,1.9%,41.3%,-12.0%,?
CN(C)c1ccc(O)c2c1CC1CC3[C@@H](N(C)C)C(=O)C(C(N)=O)=C(O)[C@]3(O)C(=O)C1=C2O (stereo partly drawn),-22.3%,3.0%,?,0.329µM*,-1.7%,4.65µM*
OCCNCCO,-19.8%,2.2%,?,41.3%,-6.2%,42.3%
CN(C(=O)c1cc2c(s1)-c1ccccc1S(=O)(=O)C2)c1ccccc1,-17.6%,0.9%,0.7%,?,0.5%,9.28µM*
COc1ccccc1CNC(=O)C(=O)NCC1OCCN1C(=O)c1ccc(Cl)cc1 (stereo not drawn),-3.5%,0.3%,-0.7%,4.0%,5.5%,-27.3%
Cc1ccc(Nc2nc(-c3sc(C)nc3C)cs2)cc1,4.9%,-21.3%,-20.3%,?,-2.9%,30.6%
Cc1cc(-c2ccccc2)nc2cc(C(=O)NCCCn3ccnc3)nn12,-2.5%,6.6%,1.6%,?,2.2%,-28.2%
CCCc1nnc(SCC(=O)Nc2cccc(Cl)c2Cl)o1,-14.6%,-1.5%,-10.8%,4.3%,-11.9%,11.0%
CC(=O)Nc1nc2ccccc2n1CCOc1ccccc1Cl,104.6%,0.5%,3.9%,12.0%,-7.3%,3.7µM*
SMILES,AmpC no deterg,SARS PLP yeast,Sm TGR inh,Pf growth 96h,AmpC inh detg,Pf growth 48h
COc1c(F)c(F)c(C(=O)Nc2ccc(N3CCN(Cc4ccccc4)CC3)cc2)c(F)c1F,-0.5%,-2.0%,4.9%,nt,3.2%,?
COc1ccc(OC)c(/C=N/Nc2cc(C)nc(N3CCOCC3)n2)c1,72.1%,0.3%,7.3%,?,0.9%,-7.2%
CCN1CCN(Cc2ccc(NC(=O)c3cc(NC(=O)c4nccnc4N)cc(OC)c3)cc2C(F)(F)F)CC1,62.2%,-3.9%,13.5%,1.47µM*,5.6%,1.65µM*
O=C(Nc1ccc2oc(-c3cccnc3)nc2c1)c1ccc(-c2cccc(OC(F)(F)F)c2)o1,nt,nt,10µM*,nt,34.2%,nt
N#C/C(=C\c1ccccc1[N+](=O)[O-])C(=O)NCc1ccccc1,-34.3%,-2.7%,-1.7%,?,-4.5%,14.7µM*
Cc1ccc(C(=O)NC(O)C(Cl)Cl)cc1 (stereo not drawn),-9.7%,0.4%,-13.2%,5.7%,-15.7%,-3.1%
Oc1ccccc1Nc1nc(-c2ccccc2)c2cc(Cl)ccc2n1,nt,nt,-0.1%,nt,29.2%,nt
COCCCn1c(=O)c2sccc2n2c(CCCC(=O)Nc3ccc(F)c(F)c3)nnc12,nt,nt,-5.9%,nt,-6.4%,nt
CCOC(=O)Cn1c(=NC(=O)C(C)C)sc2c(C)cc(C)cc21,-7.9%,-1.5%,-1.9%,?,-4.6%,1.85µM*
COc1ccc(N2C(=O)CC(Sc3nc4ccccc4s3)C2=O)cc1 (stereo not drawn),-19.3%,-5.6%,22.4µM*,?,1.4%,?
CCOc1cc(C2NC(=O)N(C)C(C)=C2C(=O)OC)cc(Br)c1O (stereo not drawn),-10.1%,-2.1%,50.1µM*,4.8%,-1.8%,13.1µM*
CC(C)Oc1ccc(S(=O)(=O)N2CCOCC2)cc1NC(=O)CCCSc1ccccc1,45.7%,3.4%,1.2%,?,-11.4%,?
CCC(Oc1ccccc1)C(=O)Nc1ccc(O)c(-c2nc3cc(C)ccc3o2)c1 (stereo not drawn),nt,nt,8.7%,nt,13.8%,nt
CCN1C(=O)C2(c3ccccc31)c1c(oc3ccc(F)cc3c1=O)C(=O)N2CCCOC (stereo not drawn),nt,nt,5.4%,nt,7.5%,nt
O=C(CN1c2ccccc2Sc2ccccc21)NNC(=O)Nc1cccc(Cl)c1,-55.1%,1.5%,8.4%,-22.7%,-1.0%,-7.6%
Cc1c(Cl)cccc1N/C(SCC(=O)N1CCCCCC1)=C(/C#N)c1nc2ccccc2s1,-47.1%,4.7%,7.2%,1.47µM*,1.2%,2.08µM*
COc1ccc(S(=O)(=O)Nc2cc(SCC(=O)O)c(O)c3ccccc23)cc1,-35.3%,-10.5%,3.55µM*,?,-5.8%,4.15µM*
Cc1[nH]c2ccc(-c3n[nH]c(=S)n3Cc3ccccc3)cc2c1C,11.2µM*,1.5%,4.6%,35.4%,-1.1%,4.7%
COc1ccc(OCC(=O)Nc2ccc3c(c2)nc(CCn2ccccc2=O)n3C)cc1,53.6%,-1.3%,0.8%,5.22µM*,-0.4%,?

# Screens as filed in PubChem.
